Growth inhibition data for 39 compounds are collected here from PubChem BioAssay (NCI).

Compounds without any hit were thinned out: in the full panel of roughly 79,000, 15% have a hit. Values without a mark were called inactive. Calls of active or inactive are those of the source. No stated cut-off is given here; in the data, active means growth inhibition above about 70%; inactive means the rest.

Assay [1] in a line: NCI Yeast Anticancer Drug Screen. Data for the rad50 strain (AID 155).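 Further: 0% = growth of vehicle-only cultures of the same strain.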 The settings on record: S. cerevisiae rad50 strain growth inhibition; at 50.0 µM; hits give high values. The gist of the method:
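Vehicle-treated cultures provide the reference for the growth inhibition reported for compound-exposed, repair-deficient yeast.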

The nature of assay [2]: NCI Yeast Anticancer Drug Screen. Data for the mec2-1 strain (AID 157). The following applies: S. cerevisiae mec2-1 strain, at 50.0 µM, hits give high values. The gist of the method: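 Strain: mec2-1 (DNA repair/cell cycle alteration). Compound exposure, then growth measured; inhibition expressed relative to vehicle.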
Assay [3] can be described thus: NCI Yeast Anticancer Drug Screen. Data for the sgs1 mgt1 strain (AID 161).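 Further: 0% = growth of cultures given vehicle only.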 The settings on record: S. cerevisiae sgs1 mgt1 strain, at 50.0 µM, hits give high values. The gist of the method:
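Test agents were incubated with a DNA-repair-mutant yeast strain. Growth was then read and compared against vehicle-treated controls.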

A short description of assay [4]: NCI Yeast Anticancer Drug Screen. Data for the cln2 rad14 strain (AID 165).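 Further: 0% = growth equal to vehicle treated cultures.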 The following applies: S. cerevisiae cln2 rad14 strain, at 50.0 µM, hits give high values. The gist of the method:
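Compounds are applied to the cln2 rad14 yeast strain, and growth is then compared with that of vehicle-treated cultures to give inhibition.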

Assay [5] is described as follows: NCI Yeast Anticancer Drug Screen. Data for the bub3 strain (AID 167). The settings on record: S. cerevisiae bub3 mutant strain, at 50.0 µM, hits give high values. The essentials: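 Mutant yeast screening strain plus compound; vehicle-treated cultures serve as the 0% inhibition reference.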
The nature of assay [6]: NCI Yeast Anticancer Drug Screen. Data for the mlh1 rad18 strain (AID 175). The settings on record: S. cerevisiae mlh1 rad18 strain growth inhibition; at 50.0 µM; hits give high values. The essentials:
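Read-out is yeast growth inhibition, calculated against vehicle-only controls. The compound was applied to a strain engineered with DNA damage repair alterations.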

As to `O=C(Nc1ccc(Cl)cc1[N+](=O)[O-])Oc1ccc(C(=O)OCc2ccccc2)cc1`, the growth inhibition in assay [1] was 76.3% (active); in assay [2] it was 75.1% (active); in assay [3] it was 71.5% (active); in assay [4], 48.5%; in assay [5], 84.2% (active); in assay [6], 78.1% (active).
As to `O=C(Nc1ccc([N+](=O)[O-])cc1)N1CCOCC1`, the growth inhibition in assay [1] was 4.8%; in assay [2] it was -17.8%; in assay [3], 21.5%; in assay [4], -1.25%; in assay [5], 25.2%; in assay [6], 15.2%.
As to `CCOC(=O)C1=C(C(=O)c2ccc(C)cc2)C(c2ccc([N+](=O)[O-])cc2)C(C(=O)c2ccc(C)cc2)=C(C(=O)OCC)N1`, the growth inhibition was -27.3% in assay [1]; -18.2% in assay [2]; -8.9% in assay [3]; -12.4% in assay [4]; -14.9% in assay [5]; -11.7% in assay [6].
`CCCCCCC(Br)CCCC` (centres undefined): the growth inhibition was 15.6% in assay [1]; -8.85% in assay [2]; 14% in assay [3]; -15.2% in assay [4]; -7.75% in assay [5]; -4.9% in assay [6].
Consider `CN(C)C(=O)Nc1cccc(OC(=O)NCCCl)c1`, for which the growth inhibition in assay [1] is 6.55%; in assay [2], 52.5%; in assay [3], 30.7%; in assay [4] it was 0.9%; in assay [5], 41%; in assay [6], 20.7%.
`C/C(Cc1ccccc1)=N\NC(N)=S`: the growth inhibition in assay [1] is 13.3%; in assay [2] it was 1.15%; in assay [3] it was 27.6%; in assay [4] it was -12.7%; in assay [5], 8.5%; in assay [6] it was 29.5%.
In the case of `CCCCCCOCC(=O)O`, the growth inhibition was -6.75% in assay [1]; -11.2% in assay [2]; -7.25% in assay [3]; -19.8% in assay [4]; -10.4% in assay [5]; -13.7% in assay [6].
For the compound `CCOC(=O)c1c[nH]c(=S)n(C)c1=O`, the growth inhibition in assay [1] is -6.6%; in assay [2], -10.2%; in assay [3], -6.65%; in assay [4], -14.1%; in assay [5], 0.4%; in assay [6], 2.1%.
Take `Cc1ccc(S(=O)(=O)CCN2CCOCC2)cc1`: the growth inhibition is 15.3% in assay [1]; -3.15% in assay [2]; 5% in assay [3]; -32.3% in assay [4]; 5.85% in assay [5]; 2.8% in assay [6].
Regarding `CC(C)(C)OC(=O)Cc1c[nH]c2ccccc12`, the growth inhibition was -38.2% in assay [1]; -27.1% in assay [2]; -9.45% in assay [3]; -19.1% in assay [4]; -27.6% in assay [5]; -41.1% in assay [6].
In the case of `Nc1nc(N)c2nc(C(=O)O)c(C(=O)O)nc2n1`, the growth inhibition in assay [1] was -20.6%; in assay [2] it was -8.2%; in assay [3], -11.5%; in assay [4], -15.8%; in assay [5], -19%; in assay [6], -4.2%.
As for `CCCC(=O)Nc1cc([N+](=O)[O-])c([N+](=O)[O-])cc1OC`, the growth inhibition in assay [1] was -3.7%; in assay [2], -2.55%; in assay [3], 0%; in assay [4] it was 1.65%; in assay [5], 13.8%; in assay [6] it was -3%.
As for `COc1ccc(/C=N/SC(c2ccccc2)(c2ccccc2)c2ccccc2)cc1`, the growth inhibition in assay [1] is 28.6%; in assay [2], 6%; in assay [3], 13.2%; in assay [4], 13.4%; in assay [5], 0.2%; in assay [6], -4.4%.
Regarding `CCOC(=O)c1cc(C)nc(Cl)c1[N+](=O)[O-]`, the growth inhibition was 19.4% in assay [1]; 5.9% in assay [2]; 4.35% in assay [3]; 0.65% in assay [4]; -3.45% in assay [5]; 6.95% in assay [6].
Turning to `CCOC(=O)c1cc(-c2ccccc2)c(-c2ccccc2)c(-c2ccccc2)c1-c1ccccc1`, the growth inhibition in assay [1] is 28.4%; in assay [2], 9.15%; in assay [3] it was 19.6%; in assay [4] it was 18.3%; in assay [5], 2.75%; in assay [6], 14.6%.
Regarding `CCc1nc(Nc2cccc(Cl)c2)c2cnn(-c3ccccc3)c2n1`, the growth inhibition in assay [1] was -11.2%; in assay [2], -8.35%; in assay [3], -4.35%; in assay [4] it was -48.4%; in assay [5], 14.7%; in assay [6], -6.85%.
On to `O=C(CC(O)(C(F)(F)F)C(F)(F)F)c1ccc(Cl)c([N+](=O)[O-])c1`, for which the growth inhibition in assay [1] was 97.2% (active); in assay [2] it was 99.2% (active); in assay [3] it was 99.1% (active); in assay [4], 96.6% (active); in assay [5], 97.7% (active); in assay [6], 98.8% (active).
In the case of `C=CN1C(=O)NC(C)(CC(C)C)C1=O` (centres undefined), the growth inhibition in assay [1] was -1.15%; in assay [2], -10.2%; in assay [3], -6%; in assay [4], 6.75%; in assay [5], -7.25%; in assay [6], 18.4%.
On to `CCS(=O)CCCN1CCc2ccccc2C1` (centres undefined), for which the growth inhibition is 25.5% in assay [1]; -0.95% in assay [2]; 13.9% in assay [3]; -33% in assay [4]; -3% in assay [5]; -5.95% in assay [6].
Turning to `COc1ccc2c(c1)CC[C@@H]1[C@@H]2CC[C@]2(C)C(=O)/C(=N/O)C[C@@H]12`, the growth inhibition is -15% in assay [1]; 4.85% in assay [2]; 1.85% in assay [3]; -34% in assay [4]; 31.5% in assay [5]; -14.2% in assay [6].
Take `Cc1n[nH]c(=O)n1-c1cccnc1`: the growth inhibition in assay [1] is -0.7%; in assay [2], 1.5%; in assay [3], -9%; in assay [4], -12.3%; in assay [5], 3.55%; in assay [6] it was 3.6%.
As to `Cc1c([N+](=O)[O-])cc2c(c1[N+](=O)[O-])C(=O)c1ccccc1-2`, the growth inhibition in assay [1] is -2.1%; in assay [2], 4.35%; in assay [3], 8.5%; in assay [4], -14.9%; in assay [5] it was -6.05%; in assay [6], 7.9%.
Consider `CCOC(=O)/C=C(\C)c1ccc(OC)cc1`, for which the growth inhibition in assay [1] was 7.2%; in assay [2], -22.4%; in assay [3], -3.3%; in assay [4], -7.5%; in assay [5] it was -8.7%; in assay [6], 11.8%.
Turning to `O=C(NNc1ccccc1)NNc1ccccc1`, the growth inhibition was 32.8% in assay [1]; 21.4% in assay [2]; 45.3% in assay [3]; 46.3% in assay [4]; 20.8% in assay [5]; 29.8% in assay [6].
Regarding `CC(=O)[C@H]1CC[C@H]2[C@@H]3CCC4=CC(=O)CC[C@]4(C)[C@H]3C[C@H](OS(=O)(=O)c3ccc(C)cc3)[C@]12C`, the growth inhibition was 20.3% in assay [1]; 18.1% in assay [2]; 31.2% in assay [3]; 38.7% in assay [4]; 12.1% in assay [5]; 15.4% in assay [6].
As to `C(=N/n1nnc(-c2ccccc2)n1)/c1ccccc1`, the growth inhibition is -2.4% in assay [1]; -10.1% in assay [2]; -3% in assay [3]; -44.1% in assay [4]; -5.3% in assay [5]; -6.05% in assay [6].
On to `O=c1[nH]nc(-c2ccccc2)n1/N=C/c1ccncc1`, for which the growth inhibition in assay [1] is 21.7%; in assay [2] it was 16.4%; in assay [3], 15.4%; in assay [4] it was 10.2%; in assay [5], 17.6%; in assay [6], 22.7%.
For `Cc1cccc(I)c1`, the growth inhibition in assay [1] was -21.4%; in assay [2], -24.4%; in assay [3] it was -4.95%; in assay [4] it was -2.1%; in assay [5], -2.55%; in assay [6], 17.2%.
In the case of `Brc1ccc(-c2ccc(Br)cc2)cc1`, the growth inhibition in assay [1] is -4.45%; in assay [2], -4.35%; in assay [3], 6.25%; in assay [4] it was -44%; in assay [5], -19.1%; in assay [6], -5.25%.
In the case of `O=CC(C(=O)c1ccccc1[N+](=O)[O-])c1ccccc1` (centres undefined), the growth inhibition in assay [1] was 9.6%; in assay [2], 5.7%; in assay [3], 15.9%; in assay [4] it was 15.8%; in assay [5], 13.7%; in assay [6], 13.4%.
For `CC(=O)N1CCNC(c2ccccc2)C1(C)C` (centres undefined), the growth inhibition was -3.05% in assay [1]; -6.95% in assay [2]; -11.3% in assay [3]; -9.3% in assay [4]; -13.4% in assay [5]; 3.85% in assay [6].
As to `O=C(Nc1ccccc1)C(c1ccccc1)N(Nc1ccccc1Cl)c1ccccc1Cl` (centres undefined), the growth inhibition is 28.8% in assay [1]; 10.8% in assay [2]; 17.1% in assay [3]; 7.05% in assay [4]; -5% in assay [5]; 25% in assay [6].
For `CCOC(=O)NCC1(c2ccccc2)CCN(Cc2ccccc2)CC1`, the growth inhibition in assay [1] was -9.75%; in assay [2], -17.6%; in assay [3], -11.9%; in assay [4], 1.35%; in assay [5] it was -14.9%; in assay [6] it was -1.7%.
Take `O=C(Nc1nccs1)c1cc(C2=CC=CC([N+](=O)[O-])C=C2)nc(=S)[nH]1` (centres undefined): the growth inhibition in assay [1] is -12.9%; in assay [2], -18.5%; in assay [3] it was -23.8%; in assay [4], -8.45%; in assay [5], -8.65%; in assay [6] it was -7.6%.
`Nc1nc(N)c(N=Nc2ccc(S(=O)(=O)NC(=O)c3ccccc3)cc2)c(=O)[nH]1`: the growth inhibition in assay [1] is -8.4%; in assay [2], -4.3%; in assay [3] it was -6.9%; in assay [4] it was -9.35%; in assay [5] it was -2.55%; in assay [6] it was -8.9%.
Turning to `CC(=O)c1cc2c(cc1C)C(C)(C)CCC2`, the growth inhibition in assay [1] was 8.45%; in assay [2] it was 14.2%; in assay [3], 3.1%; in assay [4], -47.7%; in assay [5] it was -16.4%; in assay [6] it was 13.1%.
Regarding `Cc1nc(N(CCO)CCO)c2sc(=S)n(-c3ccccc3)c2n1`, the growth inhibition in assay [1] is -35.5%; in assay [2], -16.4%; in assay [3], -43.9%; in assay [4], -13.7%; in assay [5] it was -14.2%; in assay [6], -45.8%.
For `N#Cc1c2ccccc2cc2c1ccc1ccccc12`, the growth inhibition in assay [1] was 6.95%; in assay [2], 17.1%; in assay [3], 15.8%; in assay [4], -4.45%; in assay [5] it was 11.9%; in assay [6], 17.1%.
For `COc1cc2c(cc1OC)C(Cl)C(c1ccc(Cl)c(Cl)c1)=C2Cl` (centres undefined), the growth inhibition is -0.65% in assay [1]; 14.2% in assay [2]; -4.6% in assay [3]; -0.25% in assay [4]; -4.15% in assay [5]; -5.05% in assay [6].
